This is part of a sample that, as a whole, favours compounds with a hit. Of some 83,000 tested, about 20% had one in any assay.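 Treatment: one concentration, 48 hours, 96-well format. Scoring: percent growth, with anything below 10 considered active.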 Unmarked numbers belong to inactive results. Calls of active or inactive are those of the source.
Key:
Experiment in all cases: NCI-60 one-dose screen, 48 h (100 = growth as untreated, 0 = no growth, -100 = all killed)
Conditions in all cases: 10 µM
NCI-H23 lung = system: NCI-H23 lung
NCI-H226 lung = system: NCI-H226 lung
NCI-H322M lung = system: NCI-H322M lung
HOP-62 NSCLC = system: HOP-62 NSCLC
NCI-H460 lung = system: NCI-H460 lung
NCI-H522 lung = system: NCI-H522 lung
A549/ATCC NSCLC = system: A549/ATCC NSCLC
786-0 renal = system: 786-0 renal
DU-145 prostate = system: DU-145 prostate

SMILES | growth (NCI-H23 lung) | growth (NCI-H226 lung) | growth (NCI-H322M lung) | growth (HOP-62 NSCLC) | growth (NCI-H460 lung) | growth (NCI-H522 lung) | growth (A549/ATCC NSCLC) | growth (786-0 renal) | growth (DU-145 prostate)
Cc1ccc(C(=O)N2C/C(=C/c3ccccc3)C(=O)/C(=C/c3ccccc3)C2)cc1 | 78.6% | 71.2% | 80.5% | 76.9% | 90% | 69% | 84% | 53.6% | 58.3%
CCN(CC)CCN1CC(=O)Nc2cc(Cl)ccc21 | 101% | 95.1% | 104% | 103% | 104% | 92.7% | 102% | 115% | 120%
O=C(CSSCC(=O)c1ccc(Cl)cc1)c1ccc(Cl)cc1 | 79.5% | 88.6% | 72.2% | 78.6% | 35.8% | 58% | 63.6% | 85.9% | 94.4%
O=C(Nc1cccc(-n2cc(-c3ccncc3)c(-c3ccc(O)c(Cl)c3)n2)c1)c1ccc(N2CCOCC2)c(C(F)(F)F)c1 | 42.2% | 85.8% | 44.5% | 41.5% | 11.6% | 35.6% | 22.9% | 8.9% (active) | 62.7%
COc1cc(Cl)cc(-c2nn(-c3cccc(NC(=O)Nc4ccc(Cl)c(Cl)c4)c3)cc2-c2ccncc2)c1 | 5.72% (active) | 7.27% (active) | 32.3% | 15.7% | 3.1% (active) | -19% (active) | 11.4% | 19.6% | 12.1%
CCc1ccc2c(c1)N(CCO)C1=C(C(=O)OC1)C2c1ccccc1 (stereo unspecified) | 101% | 102% | 115% | 81.6% | 109% | 4.79% (active) | 104% | 97.1% | 115%
CCN(CC)CCCOCCCNc1cc(OC)cc2cccnc12 | 83.8% | 85% | 98.7% | 91.7% | 103% | 82.5% | 93.4% | 104% | 116%
COc1cc(/C(=C2/O[C@@H]([C@H]3COC(C)(C)O3)[C@H]3OC(C)(C)O[C@@H]23)c2ccc3ccccc3c2)cc(OC)c1OC | 46.2% | 66.9% | 55.1% | 48% | 43.4% | 8.05% (active) | -9.4% (active) | -1.42% (active) | 2.86% (active)
CN(C)CCN=c1nc2c(c(N)n1-c1ccccc1)c(=S)n(-c1ccccc1)c(=S)n2-c1ccccc1 | 67.6% | 82.3% | 58.5% | 6.19% (active) | 3.8% (active) | 34.2% | 35.3% | -83.5% (active) | 45%

Source: PubChem BioAssay (NCI)
